Common to all, as to assay: DAPPL (digital affinity profiling via proximity ligation, sequencing); 10 mM Tris-HCl pH 7.5, 50 mM NaCl, 1 mM DTT, 4% glycerol, room temperature, 30 min; GST-TFs on glutathione beads, 16-mer random dsDNA library, 0.1% formaldehyde crosslink after washing; high values mean tight binding
Experiment [1] deals with T1, FLI1 (Homo sapiens, UniProt Q01543 1-452).
T1 sequence: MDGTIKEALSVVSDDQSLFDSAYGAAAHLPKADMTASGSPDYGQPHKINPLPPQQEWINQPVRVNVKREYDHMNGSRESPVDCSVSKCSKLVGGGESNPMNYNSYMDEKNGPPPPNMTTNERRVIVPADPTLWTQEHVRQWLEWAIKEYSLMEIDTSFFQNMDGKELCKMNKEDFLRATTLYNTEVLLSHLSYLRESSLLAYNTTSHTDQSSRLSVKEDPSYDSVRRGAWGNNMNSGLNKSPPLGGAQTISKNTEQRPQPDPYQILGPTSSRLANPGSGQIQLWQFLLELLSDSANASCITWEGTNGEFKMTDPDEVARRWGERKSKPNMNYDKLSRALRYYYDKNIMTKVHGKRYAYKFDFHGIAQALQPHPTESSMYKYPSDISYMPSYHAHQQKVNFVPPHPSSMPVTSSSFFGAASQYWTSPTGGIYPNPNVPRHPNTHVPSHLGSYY
The conditions noted are these: protein: recombinant; tags: N-terminal GST; dsDNA, one strand shown. The essentials:
(§1)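 Sequencing on an Illumina NextSeq500 followed washing, crosslinking with 0.1% formaldehyde, proximity ligation (BsaI/T4 ligase, 1 h, 37 °C) and PCR amplification of pools that had been incubated for 30 min at room temperature with 200 nmole of a random double-stranded 16-mer DNA library in Tris/NaCl/DTT/glycerol buffer. Each pool held DNA-barcoded human transcription factors, expressed in yeast as GST fusions and captured on glutathione beads, plus a tag-only sample. Binding signal is a hexamer's read frequency for a factor divided by its frequency in the tag-only sample.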

The target in experiment [2] is T2, ELK1 (Homo sapiens, UniProt P19419 1-428).
T2 sequence: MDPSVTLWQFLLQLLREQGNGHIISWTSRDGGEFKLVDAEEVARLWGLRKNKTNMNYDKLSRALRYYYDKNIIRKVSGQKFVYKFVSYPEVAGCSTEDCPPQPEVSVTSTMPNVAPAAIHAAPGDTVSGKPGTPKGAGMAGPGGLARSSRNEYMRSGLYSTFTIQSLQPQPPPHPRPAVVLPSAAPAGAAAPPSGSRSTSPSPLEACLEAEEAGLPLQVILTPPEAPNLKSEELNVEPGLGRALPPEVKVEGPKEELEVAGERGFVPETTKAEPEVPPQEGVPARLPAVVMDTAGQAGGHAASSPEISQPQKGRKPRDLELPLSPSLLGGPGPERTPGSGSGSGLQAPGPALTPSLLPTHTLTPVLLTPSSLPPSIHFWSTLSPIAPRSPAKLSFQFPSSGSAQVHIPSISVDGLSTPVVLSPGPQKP
The conditions noted are these: protein: recombinant; tags: N-terminal GST; dsDNA, one strand shown. The essentials: as §1

Experiment [3] deals with T3, GABPA (Homo sapiens, UniProt Q06546 1-454).
T3 sequence: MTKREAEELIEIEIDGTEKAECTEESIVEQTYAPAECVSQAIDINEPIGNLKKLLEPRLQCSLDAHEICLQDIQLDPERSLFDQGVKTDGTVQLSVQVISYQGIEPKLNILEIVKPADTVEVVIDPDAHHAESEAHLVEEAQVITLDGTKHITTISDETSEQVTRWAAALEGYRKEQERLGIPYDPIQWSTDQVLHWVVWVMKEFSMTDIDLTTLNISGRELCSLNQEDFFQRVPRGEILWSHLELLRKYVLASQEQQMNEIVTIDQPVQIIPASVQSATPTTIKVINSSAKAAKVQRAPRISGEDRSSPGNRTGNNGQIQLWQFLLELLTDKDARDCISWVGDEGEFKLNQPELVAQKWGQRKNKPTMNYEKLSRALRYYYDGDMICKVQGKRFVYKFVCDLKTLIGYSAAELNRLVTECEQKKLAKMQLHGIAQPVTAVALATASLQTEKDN
The note with it: protein: recombinant; tags: N-terminal GST; dsDNA, one strand shown. The essentials:
as §1

The target in experiment [4] is T4, ERG (Homo sapiens, UniProt P11308 1-479).
T4 sequence: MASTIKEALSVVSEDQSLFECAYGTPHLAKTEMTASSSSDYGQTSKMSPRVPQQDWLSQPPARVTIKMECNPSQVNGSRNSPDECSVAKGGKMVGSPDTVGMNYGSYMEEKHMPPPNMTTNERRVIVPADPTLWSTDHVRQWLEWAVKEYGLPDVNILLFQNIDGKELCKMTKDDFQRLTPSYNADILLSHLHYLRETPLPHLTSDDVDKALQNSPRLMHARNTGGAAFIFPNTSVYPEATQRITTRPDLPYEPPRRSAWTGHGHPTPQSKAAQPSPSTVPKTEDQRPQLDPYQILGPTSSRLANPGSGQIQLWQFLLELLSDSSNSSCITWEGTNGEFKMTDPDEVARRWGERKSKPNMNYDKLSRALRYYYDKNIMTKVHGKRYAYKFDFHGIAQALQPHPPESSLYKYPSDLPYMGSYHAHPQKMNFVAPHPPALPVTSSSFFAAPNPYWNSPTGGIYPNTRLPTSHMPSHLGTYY
The conditions noted are these: protein: recombinant; tags: N-terminal GST; dsDNA, one strand shown. The essentials:
as §1

The target of experiment [5] is ELF1 (Homo sapiens, UniProt P32519 1-619). The note with it: protein: recombinant; tags: N-terminal GST; dsDNA, one strand shown. The essentials:
as §1

Experiment [6] has as its target T5, EHF (Homo sapiens, UniProt Q9NZC4 1-300).
T5 sequence: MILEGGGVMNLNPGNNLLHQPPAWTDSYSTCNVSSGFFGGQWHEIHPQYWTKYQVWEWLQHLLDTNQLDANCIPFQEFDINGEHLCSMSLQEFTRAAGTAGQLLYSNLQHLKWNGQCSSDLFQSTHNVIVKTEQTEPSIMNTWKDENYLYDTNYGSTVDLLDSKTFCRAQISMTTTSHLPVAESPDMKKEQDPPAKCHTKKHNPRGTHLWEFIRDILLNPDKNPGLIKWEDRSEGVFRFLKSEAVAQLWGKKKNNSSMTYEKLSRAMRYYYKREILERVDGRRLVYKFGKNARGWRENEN
The note with it: protein: recombinant; tags: N-terminal GST; dsDNA, one strand shown. The essentials: as §1

The target in experiment [7] is SPI1 (Homo sapiens, UniProt P17947 1-270). The note with it: protein: recombinant; tags: N-terminal GST; dsDNA, one strand shown. The essentials:
as §1

In experiment [8] the target is SPIB (Homo sapiens, UniProt Q01892 1-262). The conditions noted are these: protein: recombinant; tags: N-terminal GST; dsDNA, one strand shown. The essentials:
as §1

The target in experiment [9] is T6, FEV (Homo sapiens, UniProt Q99581 1-238).
T6 sequence: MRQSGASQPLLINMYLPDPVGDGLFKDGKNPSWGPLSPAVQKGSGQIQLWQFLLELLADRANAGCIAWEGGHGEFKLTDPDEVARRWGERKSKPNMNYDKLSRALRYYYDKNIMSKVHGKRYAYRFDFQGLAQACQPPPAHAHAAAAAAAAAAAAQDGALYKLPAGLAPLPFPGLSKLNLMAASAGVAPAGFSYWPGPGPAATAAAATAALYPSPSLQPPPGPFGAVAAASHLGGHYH
The conditions noted are these: protein: recombinant; tags: N-terminal GST; dsDNA, one strand shown. The essentials:
as §1

The target of experiment [10] is ETV5 (Homo sapiens, UniProt P41161 1-510). The conditions noted are these: protein: recombinant; tags: N-terminal GST; dsDNA, one strand shown. The essentials: as §1
Chain of ETV5 (P41161 whole entry): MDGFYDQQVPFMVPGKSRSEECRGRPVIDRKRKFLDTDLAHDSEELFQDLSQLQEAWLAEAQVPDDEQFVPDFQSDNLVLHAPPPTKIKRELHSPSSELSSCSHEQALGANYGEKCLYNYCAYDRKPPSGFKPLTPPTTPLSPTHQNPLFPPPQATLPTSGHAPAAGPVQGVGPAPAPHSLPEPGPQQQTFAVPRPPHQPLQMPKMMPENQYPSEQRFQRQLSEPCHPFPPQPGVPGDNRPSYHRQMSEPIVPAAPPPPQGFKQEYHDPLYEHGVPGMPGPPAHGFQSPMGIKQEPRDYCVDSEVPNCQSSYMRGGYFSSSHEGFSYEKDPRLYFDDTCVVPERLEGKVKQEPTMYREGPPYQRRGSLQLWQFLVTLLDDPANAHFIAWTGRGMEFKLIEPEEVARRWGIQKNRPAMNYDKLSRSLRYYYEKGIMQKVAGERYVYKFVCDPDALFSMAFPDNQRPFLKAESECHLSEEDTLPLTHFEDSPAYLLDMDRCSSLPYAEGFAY
The target of experiment [11] is HSF1 (Homo sapiens, UniProt Q00613 1-529). The note with it: protein: recombinant; tags: N-terminal GST; chain copies: 3; dsDNA, one strand shown. The essentials:
as §1

The target in experiment [12] is T7, SPIC (Homo sapiens, UniProt Q8N5J4 1-248).
T7 sequence: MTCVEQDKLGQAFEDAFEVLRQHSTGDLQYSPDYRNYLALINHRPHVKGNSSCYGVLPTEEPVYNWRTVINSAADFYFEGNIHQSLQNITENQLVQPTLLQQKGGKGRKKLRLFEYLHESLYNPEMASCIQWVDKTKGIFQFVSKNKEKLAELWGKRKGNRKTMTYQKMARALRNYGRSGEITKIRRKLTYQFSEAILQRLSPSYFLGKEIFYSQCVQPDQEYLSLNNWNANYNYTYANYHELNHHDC
The conditions noted are these: protein: recombinant; tags: N-terminal GST; dsDNA, one strand shown. The essentials: as §1

Experiment [13] deals with ELF4 (Homo sapiens, UniProt Q99607 1-663). The conditions noted are these: protein: recombinant; tags: N-terminal GST; dsDNA, one strand shown. The essentials: as §1
Chain of ELF4 (Q99607 whole entry): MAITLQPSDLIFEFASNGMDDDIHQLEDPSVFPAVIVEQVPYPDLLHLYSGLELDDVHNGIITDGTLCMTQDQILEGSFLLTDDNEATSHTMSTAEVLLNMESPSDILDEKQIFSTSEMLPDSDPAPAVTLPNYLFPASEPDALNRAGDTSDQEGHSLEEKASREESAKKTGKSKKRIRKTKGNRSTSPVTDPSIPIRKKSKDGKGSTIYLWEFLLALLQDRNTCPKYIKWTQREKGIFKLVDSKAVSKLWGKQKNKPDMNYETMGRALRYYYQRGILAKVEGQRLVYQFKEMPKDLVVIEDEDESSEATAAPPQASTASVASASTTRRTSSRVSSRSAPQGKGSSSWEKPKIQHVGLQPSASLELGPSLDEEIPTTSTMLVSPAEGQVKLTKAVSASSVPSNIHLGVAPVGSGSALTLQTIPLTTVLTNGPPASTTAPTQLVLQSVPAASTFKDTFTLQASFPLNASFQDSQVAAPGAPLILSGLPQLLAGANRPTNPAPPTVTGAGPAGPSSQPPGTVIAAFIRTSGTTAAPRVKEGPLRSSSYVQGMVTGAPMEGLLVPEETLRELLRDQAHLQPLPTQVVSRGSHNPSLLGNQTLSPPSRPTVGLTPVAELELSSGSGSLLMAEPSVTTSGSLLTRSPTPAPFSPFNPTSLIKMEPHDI
For experiment [14], the target named is T8, ELK4 (Homo sapiens, UniProt P28324-2 1-405).
T8 sequence: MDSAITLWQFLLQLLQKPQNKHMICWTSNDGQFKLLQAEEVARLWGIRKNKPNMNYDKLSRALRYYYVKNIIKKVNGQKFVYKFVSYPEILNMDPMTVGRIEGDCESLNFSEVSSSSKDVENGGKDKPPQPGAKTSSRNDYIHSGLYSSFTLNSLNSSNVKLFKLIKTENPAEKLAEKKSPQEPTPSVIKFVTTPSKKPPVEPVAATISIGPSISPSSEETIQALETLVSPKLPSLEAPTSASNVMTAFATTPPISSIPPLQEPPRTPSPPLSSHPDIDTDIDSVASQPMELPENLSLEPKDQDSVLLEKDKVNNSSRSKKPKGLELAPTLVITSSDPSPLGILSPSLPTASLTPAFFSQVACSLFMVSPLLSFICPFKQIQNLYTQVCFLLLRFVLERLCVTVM
The conditions noted are these: protein: recombinant; tags: N-terminal GST; dsDNA, one strand shown. The essentials:
as §1

In experiment [15] the target is T9, ETV2 (Homo sapiens, UniProt O00321 1-342).
T9 sequence: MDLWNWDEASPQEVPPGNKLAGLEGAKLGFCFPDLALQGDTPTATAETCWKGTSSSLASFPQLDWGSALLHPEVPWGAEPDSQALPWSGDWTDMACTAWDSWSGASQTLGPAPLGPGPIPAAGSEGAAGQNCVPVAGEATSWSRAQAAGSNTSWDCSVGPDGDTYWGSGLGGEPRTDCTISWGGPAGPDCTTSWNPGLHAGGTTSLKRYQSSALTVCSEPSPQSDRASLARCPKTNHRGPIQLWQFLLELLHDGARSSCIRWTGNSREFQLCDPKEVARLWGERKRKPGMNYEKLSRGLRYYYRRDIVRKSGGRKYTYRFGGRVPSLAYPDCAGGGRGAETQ
The conditions noted are these: protein: recombinant; tags: N-terminal GST; dsDNA, one strand shown. The essentials:
as §1

The target in experiment [16] is T10, ELF3 (Homo sapiens, UniProt P78545 1-371).
T10 sequence: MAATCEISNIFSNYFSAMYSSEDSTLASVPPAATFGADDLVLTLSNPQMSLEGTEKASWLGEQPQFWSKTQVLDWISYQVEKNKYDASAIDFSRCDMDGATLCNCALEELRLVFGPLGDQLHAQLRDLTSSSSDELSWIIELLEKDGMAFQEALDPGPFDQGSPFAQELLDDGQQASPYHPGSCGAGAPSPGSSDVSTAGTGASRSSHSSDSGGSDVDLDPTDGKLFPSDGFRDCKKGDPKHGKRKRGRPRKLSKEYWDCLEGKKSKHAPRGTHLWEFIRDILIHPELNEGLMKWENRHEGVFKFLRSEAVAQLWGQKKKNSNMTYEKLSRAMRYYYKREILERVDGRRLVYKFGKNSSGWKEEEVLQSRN
The conditions noted are these: protein: recombinant; tags: N-terminal GST; dsDNA, one strand shown. The essentials: as §1

Experiment [17] deals with CRX (Homo sapiens, UniProt O43186 1-299). The conditions noted are these: protein: recombinant; tags: N-terminal GST; dsDNA, one strand shown. The essentials: as §1
Chain of CRX (O43186 whole entry): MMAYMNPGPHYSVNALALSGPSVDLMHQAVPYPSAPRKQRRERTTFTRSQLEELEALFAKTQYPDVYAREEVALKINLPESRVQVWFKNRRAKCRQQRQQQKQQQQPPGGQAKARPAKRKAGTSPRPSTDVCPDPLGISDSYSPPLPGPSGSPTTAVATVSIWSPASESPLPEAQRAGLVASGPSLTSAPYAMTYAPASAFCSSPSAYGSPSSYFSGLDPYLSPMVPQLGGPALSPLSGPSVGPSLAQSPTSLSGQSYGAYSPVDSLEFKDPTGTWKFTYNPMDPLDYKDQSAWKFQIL
For experiment [18], the target named is ETV1 (Homo sapiens, UniProt P50549 1-477). The note with it: protein: recombinant; tags: N-terminal GST; dsDNA, one strand shown. The essentials:
as §1

This is an account of results in publication PMC7862700, “An all-to-all approach to the identification of sequence-specific readers for epigenetic DNA modifications on cytosine”.

Chain of HSF1 (Q00613 whole entry): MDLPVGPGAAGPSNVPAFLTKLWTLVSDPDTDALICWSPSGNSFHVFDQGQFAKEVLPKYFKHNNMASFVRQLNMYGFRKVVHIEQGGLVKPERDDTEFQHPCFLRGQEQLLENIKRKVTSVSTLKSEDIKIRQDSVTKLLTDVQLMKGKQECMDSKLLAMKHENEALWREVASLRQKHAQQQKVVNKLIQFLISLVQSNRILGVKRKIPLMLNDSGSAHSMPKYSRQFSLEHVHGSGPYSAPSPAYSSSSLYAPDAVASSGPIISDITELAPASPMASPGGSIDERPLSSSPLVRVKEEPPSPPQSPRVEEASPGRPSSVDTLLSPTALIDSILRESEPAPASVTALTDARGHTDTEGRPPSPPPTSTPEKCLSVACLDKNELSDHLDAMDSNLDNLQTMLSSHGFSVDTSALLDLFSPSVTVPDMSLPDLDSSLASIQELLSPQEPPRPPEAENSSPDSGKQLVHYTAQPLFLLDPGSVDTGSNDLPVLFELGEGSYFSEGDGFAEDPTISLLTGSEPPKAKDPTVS
Chain of SPIB (Q01892 whole entry): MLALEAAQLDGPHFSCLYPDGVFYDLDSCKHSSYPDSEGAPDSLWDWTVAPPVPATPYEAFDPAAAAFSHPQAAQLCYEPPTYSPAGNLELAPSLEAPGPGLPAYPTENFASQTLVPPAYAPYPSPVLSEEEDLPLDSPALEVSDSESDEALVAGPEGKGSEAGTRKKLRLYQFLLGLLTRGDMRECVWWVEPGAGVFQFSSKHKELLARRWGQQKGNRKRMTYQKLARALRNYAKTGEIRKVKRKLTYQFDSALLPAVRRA
Chain of ELF1 (P32519 whole entry): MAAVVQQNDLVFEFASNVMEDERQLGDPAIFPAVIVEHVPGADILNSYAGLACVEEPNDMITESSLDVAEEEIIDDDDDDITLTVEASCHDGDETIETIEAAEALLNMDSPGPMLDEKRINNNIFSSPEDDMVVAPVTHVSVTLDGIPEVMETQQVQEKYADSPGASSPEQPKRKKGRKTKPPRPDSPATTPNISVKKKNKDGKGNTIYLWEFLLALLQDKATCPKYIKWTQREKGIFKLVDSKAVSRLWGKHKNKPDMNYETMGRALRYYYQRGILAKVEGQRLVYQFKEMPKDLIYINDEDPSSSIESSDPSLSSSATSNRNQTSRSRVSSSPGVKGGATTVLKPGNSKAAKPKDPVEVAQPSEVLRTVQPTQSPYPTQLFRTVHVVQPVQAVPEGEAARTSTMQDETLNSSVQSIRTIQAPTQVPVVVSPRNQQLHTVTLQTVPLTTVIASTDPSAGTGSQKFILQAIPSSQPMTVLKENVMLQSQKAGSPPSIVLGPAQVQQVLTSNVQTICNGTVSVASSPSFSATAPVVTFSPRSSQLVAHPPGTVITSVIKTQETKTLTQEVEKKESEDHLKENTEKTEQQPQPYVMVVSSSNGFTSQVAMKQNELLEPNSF
Chain of ETV1 (P50549 whole entry): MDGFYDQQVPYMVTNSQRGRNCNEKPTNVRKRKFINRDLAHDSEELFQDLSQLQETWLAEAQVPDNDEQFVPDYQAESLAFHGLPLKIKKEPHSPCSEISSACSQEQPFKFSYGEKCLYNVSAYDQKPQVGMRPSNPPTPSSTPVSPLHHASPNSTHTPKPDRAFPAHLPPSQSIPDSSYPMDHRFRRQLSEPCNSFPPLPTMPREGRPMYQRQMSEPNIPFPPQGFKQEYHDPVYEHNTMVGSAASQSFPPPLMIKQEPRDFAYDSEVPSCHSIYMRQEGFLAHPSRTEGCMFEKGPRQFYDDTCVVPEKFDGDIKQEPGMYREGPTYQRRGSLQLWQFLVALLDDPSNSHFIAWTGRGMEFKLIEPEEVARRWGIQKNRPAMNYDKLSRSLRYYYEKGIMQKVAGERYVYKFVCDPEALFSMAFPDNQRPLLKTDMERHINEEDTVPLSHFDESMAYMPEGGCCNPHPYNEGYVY

CCGAAA: the binding signal in experiment [1] was 1.25 fold enrichment (6-mer frequency, TF over GST control); in experiment [2], 1.23 fold enrichment (6-mer frequency, TF over GST control); in experiment [3], 1.33 fold enrichment (6-mer frequency, TF over GST control); in [4], 1.2 fold enrichment (6-mer frequency, TF over GST control); in [5], 1.25 fold enrichment (6-mer frequency, TF over GST control); in [6], 1.22 fold enrichment (6-mer frequency, TF over GST control). Also, the binding signal in experiment [7] is 1.21 fold enrichment (6-mer frequency, TF over GST control); in experiment [8], 1.26 fold enrichment (6-mer frequency, TF over GST control); in experiment [9] it was 1.17 fold enrichment (6-mer frequency, TF over GST control); in experiment [10], 1.25 fold enrichment (6-mer frequency, TF over GST control); in experiment [11], 1.73 fold enrichment (6-mer frequency, TF over GST control); in experiment [12] it was 1.31 fold enrichment (6-mer frequency, TF over GST control). In addition, the binding signal was 1.2 fold enrichment (6-mer frequency, TF over GST control) in [13]; 1.14 fold enrichment (6-mer frequency, TF over GST control) in experiment [14]; 1.27 fold enrichment (6-mer frequency, TF over GST control) in experiment [15]; 1.17 fold enrichment (6-mer frequency, TF over GST control) in experiment [16]; 1.28 fold enrichment (6-mer frequency, TF over GST control) in experiment [17]; 1.23 fold enrichment (6-mer frequency, TF over GST control) in experiment [18].
